# In the supplement of paper PMC6411743:
# ± gives the standard deviation of the averaged measurements. The full data set covers some 6,500 targets. This sample favours those with the largest changes.
# Compound: Nc1ncnc2c1ncn2[C@@H]1O[C@H](COP(=O)(O)OP(=O)(O)OP(=O)(O)O)[C@@H](O)[C@H]1O [adenosine triphosphate]
# Assay: NP40-soluble protein abundance relative to vehicle (solubility fold change) (ratio); higher = more soluble protein in presence of ATP
# How it was run: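 Crude Jurkat lysate, prepared by Dounce homogenisation, was exposed to eight concentrations from 0.1 to 10 mM for 10 min at room temperature and then 3 min at 37 °C. Solubilisation used 0.8% NP40 with benzonase for 60 min at 4 °C, followed by ultracentrifugation and TMT labelling of the supernatant for LC-MS/MS. After vsn normalisation of intensities, each value is the fold change against the detergent-processed vehicle within each replicate, across three independent experiments.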
# Chain of UniProt P62253 (P62253 whole entry): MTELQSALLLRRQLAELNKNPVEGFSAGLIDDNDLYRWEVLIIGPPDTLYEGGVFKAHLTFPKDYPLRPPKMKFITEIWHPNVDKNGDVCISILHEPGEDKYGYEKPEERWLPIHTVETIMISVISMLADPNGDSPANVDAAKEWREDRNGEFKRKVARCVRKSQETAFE
# Chain of UniProt P05114 (P05114 whole entry): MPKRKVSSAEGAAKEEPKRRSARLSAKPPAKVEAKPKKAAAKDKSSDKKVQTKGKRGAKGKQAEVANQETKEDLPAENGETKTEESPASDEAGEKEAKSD
Target,NP40-soluble protein abundance (concentration: 1mM),NP40-soluble protein abundance (concentration: 2mM),NP40-soluble protein abundance (concentration: 4mM),NP40-soluble protein abundance (concentration: 6mM),NP40-soluble protein abundance (concentration: 8mM),NP40-soluble protein abundance (concentration: 10mM)
HMGN1 (UniProt P05114),1.23 ± 0.32,2 ± 0.51,1.5 ± 0.35,1.88 ± 0.89,1.67 ± 0.38,1.95 ± 1.1
UniProt P49354|H0YCW1,1.05 ± 0.088,1.01 ± 0.059,1.03 ± 0.053,0.955 ± 0.12,1.04 ± 0.076,0.996 ± 0.062
UniProt P62253,1.06 ± 0.053,1.05 ± 0.071,1 ± 0.07,1.01 ± 0.11,1.03 ± 0.097,0.947 ± 0.049
